# Data from PubChem BioAssay (EPA / NIEHS).
# Active and inactive are the calls of the source. How the source made its calls: active means hit-call score of the fitted dose curve at least 0.9, where 1 is the maximum; inactive means score below 0.9.
# What was measured:
# [1] = read-out: Monocyte Chemoattractant Protein-1 (MCP1), CCL2 (gene 6347); assay: BSK_3C_MCP1: BioMAP Diversity Plus: 3C Assay for Monocyte Chemoattractant Protein-1 (MCP1) Biomarker Activity (AID 2283017); settings: primary human endothelial cells (HUVEC); actives raise or lower the signal
# In short: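 MCP-1 was measured by ELISA 24 h after dosing in primary HUVEC 3C cultures and fitted in both directions relative to DMSO; cytotoxicity was checked by SRB total-protein staining in parallel wells.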
# [2] = read-out: Interleukin-8 (IL8), CXCL8 (gene 3576); assay: BSK_3C_IL8: BioMAP Diversity Plus: 3C Assay for Interleukin-8 (IL8) Biomarker Activity (AID 2283020); settings: primary human endothelial cells (HUVEC); actives raise or lower the signal
# In short: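 IL-8 was measured by ELISA in HUVEC cultures 24 h after chemical dosing, with gain or loss of signal fitted relative to DMSO. Parallel SRB total-protein staining tracked overt cytotoxicity.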
# [3] = read-out: Monokine induced gamma interferon (MIG), CXCL9 (gene 4283); assay: BSK_3C_MIG: BioMAP Diversity Plus: 3C Assay for Monokine induced gamma interferon (MIG) Biomarker Activity (AID 2283021); settings: primary human endothelial cells (HUVEC); actives raise or lower the signal;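 on AC50: MIG protein level measured by immunoassay in the treated endothelial cultures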
# In short: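 ELISA measurement of MIG in human umbilical vein endothelial cells 24 h after treatment. Cytotoxicity tracked by SRB staining in parallel cultures; gain or loss of signal fitted relative to DMSO.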
# [4] = BSK_3C_SRB: Viability Assessment in the BioMAP Diversity Plus: 3C Assay (AID 2283023); settings: primary human endothelial cells (HUVEC);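 further: fitted both ways against DMSO so a hit may be signal rise or drop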
# In short: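 Cytotoxicity readout in parallel HUVEC 3C cultures: after 24 h compound exposure, cells fixed with 10% TCA, stained with 0.1% SRB and read at 560 nm. Gain or loss relative to DMSO fitted.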
# [5] = read-out: Matrix Metallopeptidase 1 (MMP1), MMP1 (gene 4312); assay: BSK_BE3C_MMP1: BioMAP Diversity Plus: BE3C Assay for Matrix Metallopeptidase 1 (MMP1) Biomarker Activity (AID 2283024); settings: primary human bronchial epithelial cells; actives raise or lower the signal
# In short: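 ELISA measurement of MMP-1 after 24 h compound exposure of primary human bronchial epithelial cells. Changes in either direction fitted relative to DMSO; parallel SRB staining checked overt cytotoxicity.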
# [6] = BSK_4H_SRB: Viability Assessment in the BioMAP Diversity Plus: 4H Assay (AID 2283027); settings: primary human endothelial cells (HUVEC);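 further: cells exposed to compound for 24 h before staining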;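 on AC50: curves fitted both ways versus DMSO so AC50 may be loss or gain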
# In short: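 HUVEC, 24 h post-dose; 10% TCA fix, 0.1% SRB stain, A560 nm. Total protein = overt cytotoxicity, parallel to biomarker read. Bidirectional fit vs DMSO baseline.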
# [7] = BSK_BE3C_SRB: Viability Assessment in the BioMAP Diversity Plus: BE3C Assay (AID 2283028); settings: primary human bronchial epithelial cells;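 on AC50: fitted both ways so AC50 may mark signal gain or loss versus DMSO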
# In short: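 Cytotoxicity read-out: SRB (0.1%) staining of TCA-fixed (10%) human lung bronchial epithelial cells, absorbance 560 nm, 24 h post-dosing. Curves fitted both directions relative to DMSO.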
# [8] = read-out: Urokinase-type plasminogen activator receptor (uPAR), PLAUR (gene 5329); assay: BSK_4H_uPAR: BioMAP Diversity Plus: 4H Assay for Urokinase-type plasminogen activator receptor (uPAR) Biomarker Activity (AID 2283030); settings: primary human endothelial cells (HUVEC); actives raise or lower the signal
# In short: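 uPAR level read by ELISA on HUVEC cultures (BioMAP 4H) 24 h post-dosing, analyzed for gain or loss relative to DMSO. Parallel SRB staining assessed overt cytotoxicity.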
# [9] = read-out: Vascular cell adhesion molecule 1 (VCAM1), VCAM1 (gene 7412); assay: BSK_4H_VCAM1: BioMAP Diversity Plus: 4H Assay for Vascular cell adhesion molecule 1 (VCAM1) Biomarker Activity (AID 2283033); settings: primary human endothelial cells (HUVEC); actives raise or lower the signal;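 on outcome: cell-surface VCAM-1 protein measured by ELISA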
# In short: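 VCAM-1 ELISA read 24 h after chemical dosing of HUVEC in the BioMAP 4H system, with gain or loss of signal fitted relative to DMSO. Parallel SRB staining (560 nm) checked overt cytotoxicity.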
# [10] = read-out: Interferon-gamma inducible Protein 10 (IP10), CXCL10 (gene 3627); assay: BSK_BE3C_IP10: BioMAP Diversity Plus: BE3C Assay for Interferon-gamma inducible Protein 10 (IP10) Biomarker Activity (AID 2283034); settings: primary human bronchial epithelial cells; actives raise or lower the signal
# In short: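 IP-10 quantified by ELISA in human primary bronchial epithelial cell cultures at 24 hours post-dosing. Gain or loss of signal fitted relative to DMSO; parallel SRB staining assessed overt cytotoxicity.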
# [11] = read-out: Monokine induced gamma interferon (MIG), CXCL9 (gene 4283); assay: BSK_BE3C_MIG: BioMAP Diversity Plus: BE3C Assay for Monokine induced gamma interferon (MIG) Biomarker Activity (AID 2283035); settings: primary human bronchial epithelial cells; actives raise or lower the signal
# In short: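 Dose cells (human primary bronchial epithelial), incubate 24 h, quantify MIG by ELISA, then fit concentration–response in both directions relative to DMSO control.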
# [12] = read-out: Urokinase-type plasminogen activator receptor (uPAR), PLAUR (gene 5329); assay: BSK_BE3C_uPAR: BioMAP Diversity Plus: BE3C Assay for Urokinase-type plasminogen activator receptor (uPAR) Biomarker Activity (AID 2283039); settings: primary human bronchial epithelial cells; actives raise or lower the signal;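 on outcome: cells exposed to compound for one day before measurement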
# In short: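 uPAR levels were measured by ELISA after 24 h compound treatment of primary human bronchial epithelial cells, fitted in both directions relative to DMSO. Parallel SRB staining served as the cytotoxicity read-out.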
# [13] = read-out: Interleukin-6 (IL6), IL6 (gene 3569); assay: BSK_CASM3C_IL6: BioMAP Diversity Plus: CASM3C Assay for Interleukin-6 (IL6) Biomarker Activity for (AID 2283040); settings: primary human coronary artery smooth muscle cells; actives raise or lower the signal
# [14] = read-out: Tissue plasminogen activator (tPA), PLAT (gene 5327); assay: BSK_BE3C_tPA: BioMAP Diversity Plus: BE3C Assay for Tissue plasminogen activator (tPA) Biomarker Activity (AID 2283041); settings: primary human bronchial epithelial cells; actives raise or lower the signal;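 on outcome: tPA level quantified by ELISA one day after compound addition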
# In short: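 tPA measured by ELISA 24 h after dosing human primary bronchial epithelial cells (BE3C system). Changes in either direction were fitted against DMSO. Parallel cultures were stained with SRB to flag overt cytotoxicity.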
# [15] = read-out: Human Leukocyte Antigen - DR isotype (HLADR), HLA-DRA (gene 3122); assay: BSK_CASM3C_HLADR: BioMAP Diversity Plus: CASM3C Assay for Human Leukocyte Antigen - DR isotype (HLADR) Biomarker Activity (AID 2283043); settings: primary human coronary artery smooth muscle cells; actives raise or lower the signal;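 further: cell-surface HLA-DR protein level quantified by ELISA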
# [16] = read-out: Macrophage colony-stimulating factor (MCSF), CSF1 (gene 1435); assay: BSK_CASM3C_MCSF: BioMAP Diversity Plus: CASM3C Assay for Macrophage colony-stimulating factor (MCSF) Biomarker Activity (AID 2283044); settings: primary human coronary artery smooth muscle cells; actives raise or lower the signal;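 further: M-CSF protein amount quantified by ELISA after 24 h exposure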
# [17] = read-out: Monocyte Chemoattractant Protein-1 (MCP1), CCL2 (gene 6347); assay: BSK_CASM3C_MCP1: BioMAP Diversity Plus: CASM3C Assay for Monocyte Chemoattractant Protein-1 (MCP1) Biomarker Activity (AID 2283046); settings: primary human coronary artery smooth muscle cells; actives raise or lower the signal;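 further: MCP-1 level quantified by ELISA 24 h after dosing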
# [18] = BSK_CASM3C_Proliferation: Cell Proliferation Assessment in the BioMAP Diversity Plus: CASM3C Assay (AID 2283047); settings: primary human coronary artery smooth muscle cells;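 further: sulforhodamine B total protein stain as relative cell number at 560 nm; sub-confluent cells exposed 48 h before staining; fitted both ways against DMSO so gain or loss of cell number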
# [19] = read-out: Monokine induced gamma interferon (MIG), CXCL9 (gene 4283); assay: BSK_CASM3C_MIG: BioMAP Diversity Plus: CASM3C Assay for Monokine induced gamma interferon (MIG) Biomarker Activity (AID 2283048); settings: primary human coronary artery smooth muscle cells; actives raise or lower the signal;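 further: MIG protein level measured by ELISA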
# [20] = read-out: serum amyloid A (SAA), SAA1 (gene 6288); assay: BSK_CASM3C_SAA: BioMAP Diversity Plus: CASM3C Assay for serum amyloid A (SAA) Biomarker Activity (AID 2283049); settings: primary human coronary artery smooth muscle cells; actives raise or lower the signal;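 further: SAA protein level quantified by ELISA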
compound,measurement,setting,value
CC(=O)/C=C/c1ccccc1,outcome,[1],inactive
same,outcome,[2],inactive
same,outcome,[3],inactive
same,outcome,[4],inactive
same,outcome,[5],inactive
same,outcome,[6],inactive
same,outcome,[7],inactive
same,outcome,[8],inactive
same,outcome,[9],inactive
same,outcome,[10],inactive
same,outcome,[11],inactive
same,outcome,[12],inactive
same,outcome,[13],inactive
same,outcome,[14],inactive
same,outcome,[15],inactive
same,outcome,[16],inactive
same,AC50,[17],0.104 µM (active)
same,outcome,[18],inactive
same,outcome,[19],inactive
same,outcome,[20],inactive
CCC(C)c1cc([N+](=O)[O-])cc([N+](=O)[O-])c1OC(=O)C=C(C)C (stereo not given),AC50,[1],12.8 µM (active)
same,AC50,[2],0.00641 µM (active)
same,AC50,[3],35.3 µM (active)
same,AC50,[4],12.9 µM (active)
same,AC50,[5],34.2 µM (active)
same,AC50,[6],20 µM (active)
same,AC50,[7],32.5 µM (active)
same,AC50,[8],5.79 µM (active)
same,AC50,[9],9.17 µM (active)
same,AC50,[10],8.21 µM (active)
same,AC50,[11],35.1 µM (active)
same,AC50,[12],32.8 µM (active)
same,outcome,[13],inactive
same,AC50,[14],6.13 µM (active)
same,AC50,[15],5.31 µM (active)
same,AC50,[16],30.7 µM (active)
same,outcome,[17],inactive
same,AC50,[18],36.2 µM (active)
same,AC50,[19],33 µM (active)
same,AC50,[20],20 µM (active)
CCCCCCCCCCCC#N,AC50,[1],36.2 µM (active)
same,AC50,[2],20.6 µM (active)
same,outcome,[3],inactive
same,AC50,[4],34.1 µM (active)
same,outcome,[5],inactive
same,AC50,[6],30.3 µM (active)
same,outcome,[7],inactive
same,AC50,[8],20.6 µM (active)
same,AC50,[9],20.6 µM (active)
same,outcome,[10],inactive
same,outcome,[11],inactive
same,outcome,[12],inactive
same,outcome,[13],inactive
same,outcome,[14],inactive
same,outcome,[15],inactive
same,outcome,[16],inactive
same,outcome,[17],inactive
same,outcome,[18],inactive
same,outcome,[19],inactive
same,outcome,[20],inactive
CCc1cc(C)cc(CC)c1-c1c(OC(=O)C(C)(C)C)n2n(c1=O)CCOCC2,outcome,[1],inactive
same,AC50,[2],0.0209 µM (active)
same,outcome,[3],inactive
same,outcome,[4],inactive
same,outcome,[5],inactive
same,outcome,[6],inactive
same,outcome,[7],inactive
same,outcome,[8],inactive
same,AC50,[9],9.41 µM (active)
same,outcome,[10],inactive
same,outcome,[11],inactive
same,outcome,[12],inactive
same,outcome,[13],inactive
same,AC50,[14],5.24 µM (active)
same,AC50,[15],3.97 µM (active)
same,AC50,[16],0.975 µM (active)
same,outcome,[17],inactive
same,AC50,[18],20 µM (active)
same,outcome,[19],inactive
same,AC50,[20],0.0822 µM (active)
C=CC(=O)OCC(CC)CCCC (stereo not given),AC50,[1],20 µM (active)
same,AC50,[2],20 µM (active)
same,outcome,[3],inactive
same,outcome,[4],inactive
same,outcome,[5],inactive
same,outcome,[6],inactive
same,outcome,[7],inactive
same,outcome,[8],inactive
same,AC50,[9],0.159 µM (active)
same,outcome,[10],inactive
same,outcome,[11],inactive
same,outcome,[12],inactive
same,outcome,[13],inactive
same,outcome,[14],inactive
same,outcome,[15],inactive
same,outcome,[16],inactive
same,outcome,[17],inactive
same,outcome,[18],inactive
same,outcome,[19],inactive
same,outcome,[20],inactive
CC(C)CCCCCCCOP(=O)(Oc1ccccc1)Oc1ccccc1,AC50,[1],10.7 µM (active)
same,AC50,[2],20 µM (active)
same,outcome,[3],inactive
same,AC50,[4],9.85 µM (active)
same,outcome,[5],inactive
same,AC50,[6],20 µM (active)
same,AC50,[7],32.6 µM (active)
same,AC50,[8],29.1 µM (active)
same,AC50,[9],25.1 µM (active)
same,AC50,[10],28 µM (active)
same,outcome,[11],inactive
same,outcome,[12],inactive
same,outcome,[13],inactive
same,AC50,[14],3.21 µM (active)
same,outcome,[15],inactive
same,AC50,[16],0.173 µM (active)
same,outcome,[17],inactive
same,outcome,[18],inactive
same,outcome,[19],inactive
same,outcome,[20],inactive
